High-throughput results as filed in PubChem BioAssay.
TGFb inhibitor: qHTS for Inhibitors of TGF-b. AID 588855, 2011. Potency, µM (series often up to 46.1 µM), hits mostly inhibitors. HepG2 CAGA-GFP TGF-b/SMAD3 reporter, GFP fluorescence, 18 h; TGF-beta stimulated, 500 pg/mL final. 410,000 tested, 1.2% active; note: nearly all actives have a fitted effect of over 65% in size
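TGF-beta reporter screen: HEPG2 CAGA-GFP, 1% FBS, 500 pg/mL TGF-beta final, 18 h; per-cell GFP summed per well; curves fitted and categorized by class.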
HepG2 viability: qHTS for Inhibitors of TGF-b: Cytotox Counterscreen. HepG2 CAGA-GFP viability, ATP luminescence, 18 h. Potency, µM (highest dose often 46.1 µM), actives largely listed as cytotoxic. 410,000 tested, 0.76% active. AID 588856, 2011
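HepG2 CAGA-GFP cells (1000/well, DMEM with 1% FBS) received compound, then TGF-beta at 500 pg/mL final, and were incubated 18 hours at 37 degrees C. Viability was read by CellTiter-Glo luminescence. Media-only wells were set as complete cell-killing and DMSO as no toxicity.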
DT40 TDP1 CPT: qHTS for Inhibitors of human tyrosyl-DNA phosphodiesterase 1 (TDP1): qHTS in cells in presence of CPT; chicken DT40 Tdp1-/-;hTDP1 cells + 20 nM CPT, ATP luminescence, 48 h; Potency, µM (titrated, usually from 46.2 µM), actives largely listed as inhibitors; 420,000 tested, 12% active; note: nearly all actives have a fitted effect of over 55% in size
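Cell growth measured by CellTiter-Glo luminescence after a minimum 48 h, 37 C compound exposure with 20 nM CPT in Tdp1-knockout DT40 cells stably expressing hTDP1, seeded 400/well; qHTS titration format.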
IL-1B inflam inh: qHTS for Inhibitors of Inflammasome Signaling: IL-1-beta AlphaLISA Primary Screen. THP-1 LPS/ATP IL-1B secretion, AlphaLISA, 16 h; hits give low values. activity change, % at 57.5 µM. 360,000 tested, 4.7% active; in the data active = activity change below about -50%; inconclusive = mostly about -30% to -49%
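Secreted IL-1B measured by AlphaLISA bead assay after 16 h compound exposure of THP-1 cells; compounds (final up to 57.5 uM) added 1 h before LPS (250 ng/mL) and ATP (1.25 mM) stimulation; lower signal means less secretion.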
ASM inhibitor: Inhibitors of Secretory Acid Sphingomyelinase (S-ASM): qHTS; Sphingomyelin phosphodiesterase (Homo sapiens), P17405; placental ASM, HMU-PC fluorogenic substrate, 60 min; Potency, µM (titrated, usually from 57.5 µM), most hits filed as inhibitors; 340,000 tested, 0.006% active; AID 504937, 2011
Target sequence (P17405 47-631 limits assumed): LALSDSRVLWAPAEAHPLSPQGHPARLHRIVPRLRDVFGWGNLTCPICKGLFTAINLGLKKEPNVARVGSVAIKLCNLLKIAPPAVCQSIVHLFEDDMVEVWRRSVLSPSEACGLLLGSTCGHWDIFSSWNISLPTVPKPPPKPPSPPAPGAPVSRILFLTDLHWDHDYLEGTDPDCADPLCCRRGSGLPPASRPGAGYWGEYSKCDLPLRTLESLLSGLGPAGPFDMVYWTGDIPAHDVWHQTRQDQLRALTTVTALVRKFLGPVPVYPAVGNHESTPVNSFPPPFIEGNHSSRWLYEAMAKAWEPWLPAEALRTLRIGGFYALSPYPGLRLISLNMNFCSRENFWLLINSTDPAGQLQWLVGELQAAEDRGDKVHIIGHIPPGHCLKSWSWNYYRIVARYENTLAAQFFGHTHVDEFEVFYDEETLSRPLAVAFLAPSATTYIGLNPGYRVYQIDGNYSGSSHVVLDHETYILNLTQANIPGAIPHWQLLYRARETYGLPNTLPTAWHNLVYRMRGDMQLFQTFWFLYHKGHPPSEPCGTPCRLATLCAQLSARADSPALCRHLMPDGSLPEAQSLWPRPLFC
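Steps: dispense placental human ASM, pin compound, wait 10 min at room temperature, add HMU-PC0 substrate at 9 uM final, incubate 60 min at 37 °C, add stop solution raising pH to 10, read fluorescence.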
DT40 TDP1 no CPT: qHTS for Inhibitors of human tyrosyl-DNA phosphodiesterase 1 (TDP1): qHTS in cells in absence of CPT. DT40 Tdp1-/- hTDP1 cells, no CPT, ATP luminescence, 48 h. Potency, µM (highest dose often 46.2 µM), hits mostly inhibitors. 420,000 tested, 15% active; note: nearly all actives have a fitted effect of over 55% in size
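Growth kinetics read by CellTiter-Glo luminescence after ≥48 hr at 37 °C. Cells: DT40 Tdp1-/- stably carrying human TDP1, 400 per well, compound exposure in the absence of CPT (DMSO vehicle).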
Hits are given with their value; . = inactive; ? = inconclusive; / = no result given; ! = a repeat was not active. This is a sample that favours compounds with a hit; in the whole collection about 19% have one here. Unless noted, calls come from the whole dose curve; as a rule, active = well fitted curve in the direction sought with a large enough effect; inconclusive = small, poorly fitted or top-dose-only effect, or another doubt; inactive = no such curve, though single readings can be large; an effect the other way counts as inactive or inconclusive.

SMILES	TGFb inhibitor	HepG2 viability	DT40 TDP1 CPT	IL-1B inflam inh	ASM inhibitor	DT40 TDP1 no CPT
CCc1cc(-c2nnn(CCC3COCCO3)c2CC)cc(CC)c1-c1cn(Cc2ccc3ccccc3c2)nn1 (stereo unspecified)	.	.	21µM	.	/	8.2µM
O=C1NC(=O)C(CCc2ccncc2)(CCc2ccncc2)C(=O)N1Cc1ccccc1	.	.	.	.	.	?
O=C1CCO1	/	/	.	/	/	.
O=C(O)c1cc(O)c(O)c(O)c1	/	/	0.58µM	/	/	0.92µM
CCCCCn1c(N)c(C(=O)NCCN2CCOCC2)c2nc3ccccc3nc21	?	.	?	-58	.	13µM
O=C(CNC(=O)c1cccs1)NCC(=O)OCC(=O)c1ccc([N+](=O)[O-])cc1	.	.	18.4µM	.	.	?
CCNC(=O)O/N=C(\C)c1sc(-c2ccc(Cl)cc2)nc1C	.	.	25.9µM	.	.	18.4µM
O=C(NC1CCCCC1)N1C[C@H]2C[C@@H](C1)c1cccc(=O)n1C2	.	.	.	.	.	.
CCN(CC)c1ccc(/C=C2\C(=O)NC(=O)N(CC3CCCO3)C2=O)cc1 (stereo unspecified)	.	.	.	.	.	.
COP(=S)(OC)Oc1ccc(S(=O)(=O)N(C)C)cc1	/	/	.	/	/	.
O=C1c2ccccc2C2(c3ccc(Cl)cc3)NCCN12 (stereo unspecified)	.	.	.	-53	.	.
CCOC(=O)c1ccc(N2C(=O)c3n[nH]c(-c4cccs4)c3C2c2ccc(C(C)(C)C)cc2)cc1 (stereo unspecified)	.	.	16µM	/	/	6.5µM
CCOC(=O)c1c(C)n(Cc2ccccc2)c2ccc(OCC(O)CNC(C)(C)C)cc12 (stereo unspecified)	?	17.8µM	?	-96.3	.	18.4µM
O=Nc1c(-c2ccccc2)n(O)[n+]([O-])c1-c1ccccc1	.	.	?	.	/	21µM
COc1cc(NS(=O)(=O)c2ccc3c(c2)oc(=O)n3C)cc(OC)c1OC	.	.	13µM	.	.	9.2µM
C[C@@H]1CN([C@@H](C)CO)C(=O)c2c(c3ccccc3n2C)-c2ccccc2CO[C@H]1CN(C)C(=O)[C@H](C)c1ccccc1	?	.	16µM	.	/	18µM
C=CP(=O)(O)c1ccccc1	.	.	.	.	.	.
O=C(O)CC[N+](=O)[O-]	.	.	.	.	.	.
COc1ccc(C2=C(C(C)=O)Sc3nnc(-c4ccc(Cl)cc4)n3N2C(C)=O)cc1OC	.	.	4.1µM	/	/	2.3µM
CCc1ccc(NC(=O)c2cnc3sc(N4CCCC4)nn3c2=O)cc1	?	.	?	/	/	?
O=C(Nc1ccc(Br)cc1)c1ccc(Cl)c(S(=O)(=O)N2CCCCCC2)c1	.	.	?	/	/	16.4µM
Cc1nc2ccccc2c(=O)n1-c1cccc(O)c1	.	.	.	.	.	.
CC1(C)C(O)CC(=O)[C@]2(C)C1CC(=O)[C@]1(C)C2CC[C@@]2(C)C(c3ccoc3)OC(=O)C3O[C@@]321 (stereo partly specified)	/	/	.	/	/	.
